HTT aggregate: inhibitors of mutant huntingtin aggregate formation in PC12 cells; PC12 HttQ103-GFP aggregates, Acumen cytometry, 40 h; Potency, µM (top dose mostly 46.1 µM), hits mostly inhibitors; actives 1.1% (n = 220,000); AID 1688; active means well fitted curve in the direction sought with a large enough effect; inconclusive means small, poorly fitted or top-dose-only effect, or another doubt; inactive means no such curve, though single readings can be large; an effect the other way counts as inactive or inconclusive; further: nearly all actives have a fitted effect of over 60% in size
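Aggregates are detected as GFP objects 1–25 µm with signal 6 STDEV over background in lysates of induced PC12 cells. These carry Huntingtin exon 1 with 103 glutamines fused to GFP under an ecdysone promoter; compounds titrated.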
HTT cytoprotect: Huntington cell model cytoprotection by ATP luminescence; actives 0.14% (n = 230,000); PC12 HTT-Q103 induced, cytoprotection, ATP luminescence, 40 h; Potency, µM (titrated, usually from 56.4 µM), hits mostly activators; AID 1471; active means well fitted curve in the direction sought with a large enough effect; inconclusive means small, poorly fitted or top-dose-only effect, or another doubt; inactive means no such curve, though single readings can be large; an effect the other way counts as inactive or inconclusive; further: nearly all actives have a fitted effect of over 45% in size
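PC12 cells with ecdysone-inducible HTT exon 1 Q103-GFP, induced with 100 nM tebufenozide and co-treated with library compounds in a dose series (1536-well, 1500 cells/well). Cytoprotection read as ATP content by ATPlite luminescence.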
HPGD block: blocks human HPGD enzyme activity | P15428 | purified HPGD, NADH fluorescence kinetic, PGE2 substrate | Potency, µM, usual class: inhibitors | actives 4.3% (n = 150,000)
Target sequence (P15428 whole entry, looked up): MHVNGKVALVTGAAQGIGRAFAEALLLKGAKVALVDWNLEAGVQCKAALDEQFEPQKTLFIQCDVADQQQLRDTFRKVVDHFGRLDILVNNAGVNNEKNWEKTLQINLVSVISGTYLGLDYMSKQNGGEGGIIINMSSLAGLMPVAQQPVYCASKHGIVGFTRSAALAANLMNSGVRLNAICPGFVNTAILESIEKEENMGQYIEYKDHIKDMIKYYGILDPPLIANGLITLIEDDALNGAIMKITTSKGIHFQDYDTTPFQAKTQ
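20 nM HPGD preincubated 15 min at room temperature with compound in 50 mM Tris-HCl pH 8, 0.01% Tween 20. Started with 1 mM NAD+ and 30 uM prostaglandin E2; NADH fluorescence (360/450 nm) read 5 times over 30-s intervals, last minus first.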
ALDH1A1 inh: inhibitors of human aldehyde dehydrogenase 1A1; Purified ALDH1A1, NADH fluorescence, propionaldehyde substrate; actives 7.3% (n = 220,000); P00352; Potency, µM (doses to about 75.3 µM), hits mostly inhibitors
Target sequence (P00352 whole entry, looked up): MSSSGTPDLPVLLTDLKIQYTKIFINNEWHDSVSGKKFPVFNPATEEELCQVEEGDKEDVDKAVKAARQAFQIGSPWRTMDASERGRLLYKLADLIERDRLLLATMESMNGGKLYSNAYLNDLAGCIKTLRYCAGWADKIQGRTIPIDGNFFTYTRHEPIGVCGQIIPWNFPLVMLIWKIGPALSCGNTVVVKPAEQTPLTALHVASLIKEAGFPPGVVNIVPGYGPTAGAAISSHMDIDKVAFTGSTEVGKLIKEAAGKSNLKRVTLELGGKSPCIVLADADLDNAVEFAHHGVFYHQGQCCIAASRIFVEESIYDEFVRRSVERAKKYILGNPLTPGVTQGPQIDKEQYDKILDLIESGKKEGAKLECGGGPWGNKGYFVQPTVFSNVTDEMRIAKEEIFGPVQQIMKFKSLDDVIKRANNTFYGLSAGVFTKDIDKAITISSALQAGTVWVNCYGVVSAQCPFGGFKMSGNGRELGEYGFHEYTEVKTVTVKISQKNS
JMJD2E inh: JMJD2E (human) inhibition; B2RXH2; JMJD2E catalytic domain, FDH-coupled NADH fluorescence (FDH is formaldehyde dehydrogenase); Potency, µM (titrated, usually from 57.1 µM), hits mostly inhibitors; actives 1.6% (n = 230,000); AID 2147; further: nearly all actives have a fitted effect of over 50% in size
LMNA splice mod: LMNA splicing modulation. HeLa LMNA splicing GFP/RFP minigene ratio, 48 h. Potency, µM (titrated, usually from 46.1 µM), actives largely listed as inhibitors. actives 0.01% (n = 200,000). AID 1487; active means well fitted inhibition curve with a large enough effect in the signal ratio, with a control signal flat, not every such curve was filed as active; inconclusive means small, poorly fitted or top-dose-only effect, or effect the other way, or a change in a side signal; the % refers to the signal ratio
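Read-out is the ratio of GFP to DsRed2 object intensity, acquired by 488 nm laser-scanning cytometry on HeLa lamin A-EGFP minigene reporter cells. Compound incubation 48 hrs at 37 °C in Opti-MEM with 2% FBS; DMSO 0.5% final.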
A number is an active result; [ ] = another dose, or the depositor's remark. An excerpt weighted towards active compounds, which were near 9.2% of everything screened. Unless noted, the call rests on the fitted dose curve; in most records, active means well fitted inhibition curve with a large enough effect (not every such curve was filed as active); inconclusive means small, poorly fitted or top-dose-only effect, or another doubt; inactive means no such curve, though single readings can be large or run the other way.

Screening O=C(CNC(c1ccccc1)c1ccccc1)Nc1c(F)cccc1F returned HTT aggregate inactive, HTT cytoprotect 1.26µM, HPGD block inactive, ALDH1A1 inh inactive, JMJD2E inh inactive and LMNA splice mod inactive.
CCOc1ccc(N2C(=O)C(Cl)=C(Nc3ccccc3O)C2=O)cc1 was read as HTT aggregate inactive, HTT cytoprotect inactive, HPGD block 25.1µM, ALDH1A1 inh 14.1µM, JMJD2E inh inactive and LMNA splice mod inactive.
CN(CC[C@@H](Oc1ccc(-c2ccccc2)cc1)c1ccc(F)cc1)CC(=O)O was read as HTT cytoprotect inactive, HPGD block inactive, ALDH1A1 inh inconclusive and JMJD2E inh inactive.
`CC1CCN(S(=O)(=O)c2ccc(Cl)cc2Br)CC1` gave HTT aggregate inactive, HTT cytoprotect inactive[10 µM], HPGD block inconclusive, ALDH1A1 inh inactive, JMJD2E inh inactive and LMNA splice mod inconclusive.
`CCOCC(=O)Nc1nc2ccc(OCC)cc2s1` gave HTT aggregate inconclusive, HTT cytoprotect inactive, HPGD block inactive, ALDH1A1 inh 15.8µM, JMJD2E inh inactive and LMNA splice mod inactive.
Screening Cc1[nH]nc(SCC(=O)N2CCCCCC2)c1[N+](=O)[O-] returned HTT aggregate inactive[9.22 µM], HTT cytoprotect inactive, ALDH1A1 inh inconclusive, JMJD2E inh inactive and LMNA splice mod inactive.
`O=C(CCN1C(=O)C2C3C=CC(C3)C2C1=O)N1CCN(c2ccccc2Cl)CC1` (stereo not drawn) gave HTT aggregate inactive, HTT cytoprotect inactive, HPGD block inactive, ALDH1A1 inh 2µM, JMJD2E inh inactive and LMNA splice mod inactive.
For COC(=O)CCCC1=CC2=C(c3ccccc3)C(=O)C(C)(OC(=O)C3CCCC3)C(=O)C2=CN1Cc1ccco1 (stereo not drawn) the results were HTT aggregate inactive[9.22 µM], HTT cytoprotect inactive[10 µM], HPGD block inactive, ALDH1A1 inh inactive[13.5 µM], JMJD2E inh 18µM and LMNA splice mod inactive[9.22 µM].
Screening CCOc1cc(CNc2ccc(Br)cc2)cc(Br)c1OCC(=O)NC(C)(C)C returned HTT aggregate inconclusive, HTT cytoprotect inactive, HPGD block inactive, ALDH1A1 inh inactive, JMJD2E inh inactive and LMNA splice mod inactive.
Cc1cc(C(=O)CCl)c(C)n1CCc1ccccc1 was read as HTT aggregate inactive, HTT cytoprotect inactive[10 µM], ALDH1A1 inh 0.0316µM, JMJD2E inh inconclusive and LMNA splice mod inconclusive.
Screening COCCCn1c(SCc2nnc(-c3ccc(OC)c(OC)c3)o2)nc2ccccc2c1=O returned HTT aggregate inactive, HTT cytoprotect inactive[10 µM], HPGD block 20µM, ALDH1A1 inh inactive, JMJD2E inh inactive and LMNA splice mod inconclusive.
For CCn1c(=O)cc(OCC(=O)Nc2ccccc2Cl)c2ccccc21 the results were LMNA splice mod inactive.
Screening O=C1CCCc2cc(S(=O)(=O)N3CCCC(C(=O)NCc4ccccc4Cl)C3)ccc2N1 (stereo not drawn) returned LMNA splice mod inactive.
CCOc1ccc(S(=O)(=O)Nc2ccccc2C(=O)Nc2ccccc2N2CCOCC2)cc1 was read as HTT aggregate inactive, HTT cytoprotect inactive[10 µM], HPGD block inactive, ALDH1A1 inh 28.2µM, JMJD2E inh inconclusive and LMNA splice mod inactive.
Screening CCOC(=O)c1cc(-c2csc(Nc3c(C)cc(C)cc3C)n2)on1 returned HTT aggregate inactive[9.22 µM], HTT cytoprotect inactive[10 µM], ALDH1A1 inh 14.1µM and JMJD2E inh inactive.
Screening COc1cccc(-c2csc(N3CCN(Cc4ccccc4)CC3)n2)c1 returned HTT aggregate inactive, HTT cytoprotect inactive[10 µM], HPGD block 25µM, ALDH1A1 inh 10µM, JMJD2E inh inactive and LMNA splice mod inconclusive.
`CCCCCNC(=O)c1ccc2c(=O)[nH]c3c(C(=O)NCC4CCCO4)sc(=S)n3c2c1` (stereo not drawn) gave HTT aggregate inactive, HTT cytoprotect inactive, HPGD block 11µM, ALDH1A1 inh inconclusive, JMJD2E inh inactive and LMNA splice mod inactive.
Screening Cn1c(O)c(N=N/C(=N/c2ccccn2)c2ccccn2)c2cc(Br)ccc21 returned HPGD block 22.4µM and ALDH1A1 inh 14.1µM.
For CC(C)CCNC(=S)Nc1ccc2nc3n(c(=O)c2c1)CCCCC3 the results were HTT aggregate inactive, HTT cytoprotect inactive[10 µM], HPGD block 4.5µM, ALDH1A1 inh inconclusive, JMJD2E inh inactive and LMNA splice mod inconclusive.
`CC(=O)c1cccc(NC(=O)C2CCN(c3nnc(-n4cccc4)s3)CC2)c1` gave LMNA splice mod inactive.
`O=C(/C=C/c1ccc(O)c(O)c1)O[C@@H]1C[C@@](O)(C(=O)O)C[C@H](O)[C@@H]1O` gave HTT cytoprotect inactive[1.9 µM], HPGD block inactive, ALDH1A1 inh inconclusive and JMJD2E inh inconclusive.
N#CCCn1c(=O)c(-c2cccs2)nc2cnc(OCc3ccccc3)nc21 was read as HTT cytoprotect inactive, HPGD block inconclusive and ALDH1A1 inh inconclusive.
`N#CCCN(Cc1cccnc1)C(=O)c1sc2cc(F)ccc2c1Cl` gave HTT aggregate inactive, HTT cytoprotect inactive[10 µM], HPGD block 7.08µM, ALDH1A1 inh inactive, JMJD2E inh inactive and LMNA splice mod inconclusive.
CCOC(=O)CSc1nc2ccccc2c(=O)n1CC was read as HTT aggregate inactive, HTT cytoprotect inactive[0.074 µM], HPGD block inactive, ALDH1A1 inh inactive, JMJD2E inh inactive and LMNA splice mod inactive.
For CCN(CC)c1ccc(/C=N/NC(=O)c2ccc3nc[nH]c3c2)c(O)c1 the results were HTT aggregate inactive[9.22 µM], HTT cytoprotect inactive[10 µM] and JMJD2E inh inconclusive.
`Cn1cnnc1SC(C(=O)c1ccccc1)c1ccccc1` (stereo not drawn) gave HTT aggregate inactive, HTT cytoprotect inactive[10 µM], HPGD block inactive, ALDH1A1 inh inconclusive, JMJD2E inh inactive and LMNA splice mod inactive.
O=[N+]([O-])c1ccc(S(=O)(=O)N2CCSC2c2ccco2)cc1 (stereo not drawn) was read as HTT aggregate inactive[9.22 µM], HTT cytoprotect inactive[10 µM], ALDH1A1 inh 4µM, JMJD2E inh inactive and LMNA splice mod inconclusive.
Screening CC1CCCC(C)N1S(=O)(=O)c1ccc(S(=O)(=O)NCCc2ccncc2)cc1 (stereo not drawn) returned HTT aggregate inactive, HTT cytoprotect inactive[1.9 µM], HPGD block inactive, ALDH1A1 inh inconclusive, JMJD2E inh inactive and LMNA splice mod inactive.
Screening Fc1cccc(Cl)c1Cn1nnc2c(N3CCC4(CC3)OCCO4)ncnc21 returned HTT aggregate inactive, HTT cytoprotect inactive[10 µM], HPGD block inactive, ALDH1A1 inh 16µM, JMJD2E inh inactive and LMNA splice mod inconclusive.

High-throughput results deposited in PubChem BioAssay by National Center for Advancing Translational Sciences (NCATS).
